Cruzain noTriton: qHTS Assay for Promiscuous and Specific Inhibitors of Cruzain (without detergent); Cruzipain (Trypanosoma cruzi), P25779; purified cruzain, Z-FR-AMC fluorescence, no detergent; Potency, µM, for inactives: max response, negative = inhibition, hits mostly inhibitors; 200,000 tested, 2.3% active;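 further: plate controls were enzyme without inhibitor for no effect and buffer without enzyme for full effect; nearly all actives have a fitted effect of over 40% in size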
Target sequence (P25779 123-467 limits assumed): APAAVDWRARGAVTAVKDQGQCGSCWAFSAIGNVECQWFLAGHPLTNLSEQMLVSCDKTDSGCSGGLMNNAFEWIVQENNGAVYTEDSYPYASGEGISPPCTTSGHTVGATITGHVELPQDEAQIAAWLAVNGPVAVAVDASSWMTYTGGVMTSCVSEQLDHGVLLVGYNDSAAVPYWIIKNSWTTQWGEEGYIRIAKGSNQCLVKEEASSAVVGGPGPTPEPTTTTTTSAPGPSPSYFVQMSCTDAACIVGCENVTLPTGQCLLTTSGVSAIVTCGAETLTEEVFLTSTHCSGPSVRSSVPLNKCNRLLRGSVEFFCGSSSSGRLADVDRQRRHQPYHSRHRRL
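Detergent-free condition (0.00005% Triton X-100) in acetate buffer pH 5.5 with DTT. 1.5 nM enzyme and compound were pre-mixed 15 min, then 2 uM Z-FR-AMC substrate added; reaction progress from fluorescence change between first and third reads (60 s).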
Cruzain Triton: qHTS Assay for Promiscuous and Specific Inhibitors of Cruzain (with detergent); purified cruzain, Z-FR-AMC fluorescence, 0.01% Triton; Cruzipain (Trypanosoma cruzi), P25779; Potency, µM, inactives show max response, negative = inhibition, hits mostly inhibitors; AID 1478, 2009; 200,000 tested, 0.43% active;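 further: plate controls were neutral wells for no effect and buffer without enzyme for full effect; nearly all actives have a fitted effect of over 40% in size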
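Compounds were screened in titration against cruzain (1.5 nM) with 0.01% Triton X-100 to counter colloidal aggregation. Activity was the AMC fluorescence increase over 60 s after adding 2 uM Z-FR-AMC at pH 5.5.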
Starred values were filed as active, the others as inactive; u = inconclusive. Compounds with a hit are over-represented: about 2.5% of the library has one in this group of screens. The call rests on the fitted dose curve; in most records, active means well fitted curve in the direction sought with a large enough effect; inconclusive means small, poorly fitted or top-dose-only effect, or another doubt; inactive means no such curve, though single readings can be large; an effect the other way counts as inactive or inconclusive. Potency means the concentration at half of the fitted maximal effect.

SMILES	Cruzain noTriton	Cruzain Triton
Cc1[nH]nc(-c2ccc(OCc3cnn(-c4ccccc4)c3)cc2O)c1Oc1ccccc1F	20µM*	2%
COc1cccc(-n2c(SCC(=O)NCc3cccs3)nc3ccccc3c2=O)c1	-14%	-3%
CC(C)CC(=O)Nc1cccc2c1C(=O)N(c1ccccc1)C2=O	-18%	-7%
COc1ccc(CCNC(=O)C(=O)NCC(c2cccs2)S(=O)(=O)c2ccccc2)cc1 (configuration not stated)	18%	2%
O=C(CSc1nc2ccccc2o1)Nc1nc2ccc(Br)cc2s1	10µM*	1%
COc1ccc(OCC(=O)OCc2cc(=O)n3cc(C)sc3n2)cc1	-8%	-5%
O=C1OCCN1C(=O)[C@H]1[C@H](c2ccccc2)C(c2ccccc2)=NN1c1ccccc1	u	1%
COC(=O)NNC(=O)CCCOc1ccc(Cl)cc1Cl	4%	1%
COc1ccc2nc(NC(=O)c3ccc(-c4cccc([N+](=O)[O-])c4)o3)sc2c1	13µM*	1%
Cc1sc(N/N=C/c2cccnc2)nc1-c1ccc(Cl)cc1	16µM*	-7%
Cc1cc(C(=O)CN2C(=O)NC(c3ccccc3)(c3ccccc3)C2=O)c(C)n1Cc1ccccc1	10µM*	-1%
O=C(NCCc1nc2ccccc2[nH]1)c1ccc(F)cc1	1.3µM*	u
Cc1ccc(C)c2[nH]c(=O)c(CN(Cc3cccs3)C(=S)NCc3ccco3)cc12	20µM*	-2%
Cc1ccnc(NC(=S)NC(=O)/C=C/c2ccc(Cl)cc2)c1	4µM*	3%
COc1ccc2[nH]c3c(c2c1)CCn1c-3nc2ccccc2c1=O	-13%	1%
COCCn1c(C)cc(O)c(C(c2ccccc2Cl)N2CCN(c3ccccc3)CC2)c1=O (configuration not stated)	8%	1%
O=C(CSCc1ccccc1)N/N=C/c1ccccc1OCc1ccccc1	1%	-1%
Cc1ccc(NC(=O)c2ccc(OC(=O)CCN3C(=O)c4ccccc4C3=O)cc2)cc1	u	2%
Cc1cccc(N2C(=O)CSC23C(=O)N(CC(=O)NCCc2ccccc2)c2ccccc23)c1 (configuration not stated)	1%	-5%
CCn1c(CC(=O)Nc2ccc(C)c(Cl)c2)nnc1SCc1ccc(Cl)c(Cl)c1	13µM*	5%
CCc1cc2c(cc3c(=O)n(CC(=O)N4CCN(c5cccc(C)c5C)CC4)nc(CC)n32)s1	0%	-1%
CC(CNC(=O)c1ccc(CSc2nc3ccncc3n2Cc2cccc(F)c2)cc1)c1ccccc1 (configuration not stated)	4%	-6%
CCN(CC)S(=O)(=O)c1ccc(/C=C/C(=O)OCC(=O)Nc2cccc3ccccc23)cc1	-10%	-2%
CCc1ccc(C(=O)c2cn(CC(=O)Nc3ccc4c(c3)OCO4)c3ccc(F)cc3c2=O)cc1	u	-7%
O=C(/C=C/c1cccc([N+](=O)[O-])c1)NC(=S)Nc1cccc(NC(=O)c2ccccc2Cl)c1	6.3µM*	-6%
SMILES	Cruzain noTriton	Cruzain Triton
CCN(c1cccc(C)c1)S(=O)(=O)c1cc(Br)cc2c1N(C(C)=O)C(C)C2 (configuration not stated)	u	-8%
Nc1nc2sc3c(c2c(=O)s1)CCCC3	-1%	-11%
C/C=C(/CC[C@@H](C)[C@H]1CCC2C3=CC[C@H]4[C@H](C)[C@@H](O)CC[C@]4(C)C3CC[C@@]21C)C(C)C (some centres not stated)	3%	8%
O=C(N/N=C/c1cccc(F)c1)c1c(O)c2c([nH]c1=O)CCCC2	20µM*	-3%
CCNc1ncc2nc(-c3cccs3)c(=O)n(Cc3cccc(OC)c3)c2n1	17%	-1%
CC(=O)N[C@@H](CC(C)C)C(=O)O	-4%	-1%
O=C(CNC(=O)c1cccc(F)c1)OCC(=O)N1CCCCC1	u	25µM*
O=C(CCS(=O)(=O)c1nc(-c2ccc3c(c2)OCO3)cc(C(F)(F)F)n1)Nc1ccc(Br)cc1	u	-22%
O=C(CSc1nc(-c2cccs2)nc2cc(=O)[nH]n12)Nc1ccccc1	u	1%
O=C(N/N=C\c1ccc(-c2ccccc2[N+](=O)[O-])o1)C1COc2cc3ccccc3cc2O1 (configuration not stated)	7.9µM*	-2%
CCc1cc2c(cc3c(=O)n(CC(=O)NC(C)c4ccccc4)ncn32)s1 (configuration not stated)	0%	0%
COc1ccccc1C(=O)Nc1ccc2nc(SCCOc3ccccc3C)sc2c1	13%	-1%
CCOc1ccc(N2CC(NC(=O)C3CC3)CC2=O)cc1 (configuration not stated)	13%	2%
COc1ccc(C2=NC(c3ccncc3)=Nc3ccc(OC)cc3N2)cc1	u	-6%
O=C1OCCN1C(=O)[C@H]1[C@H](c2ccc(F)cc2)C(c2ccc(F)cc2)=NN1c1ccccc1	u	-4%
O=c1c(Cl)c(N2CCN(c3ccc(F)cc3)CC2)cnn1-c1nc2ccccc2s1	u	3%
Cc1ccc(NC(=O)CN2C(=O)S/C(=C\C(=O)Nc3ccc(Cl)cc3)C2=O)cc1	10µM*	0%
COc1ccccc1CCNC(=O)CCc1c(C)c2cc3c(C)coc3cc2oc1=O	13%	-5%
COc1cccc(NC(=O)Cn2c(=O)n(CCc3ccc(OC)c(OC)c3)c(=O)c3ccccc32)c1	5%	-6%
CC1CCc2c(sc(NC(=O)Cn3nc(C(F)(F)F)c4c3CCCCC4)c2C#N)C1 (configuration not stated)	20µM*	2%
COc1ccc(-c2noc(CC(=O)Nc3ccc(C)c(F)c3)n2)cc1	-23%	-2%
Cc1cc(C)c2c(=O)c3c(oc2c1)C(=O)N(CCCOC(C)C)C3c1ccccc1F (configuration not stated)	u	0%
CCc1ccc(-n2c(SCc3ccccc3C)nc3[nH]ncc3c2=O)cc1	-10%	-9%
COc1ccc(-n2c(=O)c3sc4ccccc4c3n(CC(=O)N3CCCC3)c2=O)cc1	5%	1%
CCNc1cc2oc(=O)c(CN3CCOCC3)c(C)c2cc1C	u	28µM*
SMILES	Cruzain noTriton	Cruzain Triton
CCc1nnc(NC(=O)CSc2nc(-c3ccccc3)cc(-c3ccc(OC)cc3)c2C#N)s1	13µM*	-3%
COc1ccc(CNc2ncnc3ccc(-c4c(C)noc4C)cc23)c(OC)c1	-4%	-3%
Cc1nn(C(=O)c2ccco2)c(C)c1CN1C(=O)c2ccccc2C1=O	-3%	2%
COc1cccc(Cn2c(=O)c(CCc3ccccc3)nc3cnc(N4CCN(C)CC4)nc32)c1	-3%	-3%
COc1ccccc1/C=C/C1=NC(=C\C=C/c2ccccc2)/C(=O)O1	25µM*	-15%
NC1=Nc2ccccc2Oc2ccccc21	25µM*	u
COc1ccc(C2CC(=O)c3cc(-c4nc(-c5cccc([N+](=O)[O-])c5)cs4)c(=O)n(-c4ccc(F)cc4)c3C2)cc1 (configuration not stated)	1µM*	-3%
COc1ccc(CCNC(=O)C(=O)NCC(c2cccs2)S(=O)(=O)c2ccc(F)cc2)cc1 (configuration not stated)	-9%	-3%
O=C1c2ccccc2C(=O)N1c1ccc(-c2nc3ccccc3o2)cc1	5%	4%
CCOc1ccccc1NC(=O)CN1C(=O)COc2ccc(S(=O)(=O)N3CCCCC3)cc21	-6%	-2%
O=C(Nc1cccc(Cl)c1N1CCCCC1)c1ccc(N2CCOCC2)c([N+](=O)[O-])c1	-2%	-7%
COc1ccc(C2/C=C\CN(CC(C)C)CC(=O)N2Cc2cccc(F)c2)cc1 (configuration not stated)	-3%	2%
COc1cc(/C=N/NC(=O)CNC(=O)c2ccccc2)ccc1OC(=O)c1cccs1	0%	-6%
CCCOc1ccc(-c2nn(-c3ccccc3)cc2/C=C2\SC(N)=NC2=O)cc1C	13µM*	-5%
CCOC(=O)c1ccc(NS(=O)(=O)c2ccc3[nH]c4c(c3c2)CCCCC4)cc1	u	-4%
CCOC(=O)c1c(NC(=O)CN2C(=O)NC3(CCC(CC)CC3)C2=O)sc(C)c1-c1ccc(C)cc1 (configuration not stated)	20µM*	-2%

Compound activity: PubChem, National Center for Advancing Translational Sciences (NCATS)
